In PubChem BioAssay (Tox21):
Results filed as inconclusive are left out. More than one record can exist for a structure, and the calls need not agree. Calls of active or inactive are those of the source. Unless noted, calls follow the shape of the full dose curve.

Tests used:
[1] = Nuclear factor erythroid 2-related factor 2/antioxidant responsive element (Nrf2/ARE) small molecule agonists: qHTS cell viability counter screen in human keratinocytes (AID 1919968; active = well fitted curve in the direction sought with a large enough effect in the repeat runs; an effect the other way counts as inactive or inconclusive; also: nearly all actives have a fitted effect of over 55% in size)
How it was run: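 Parallel cytotoxicity read: KeratinoSens HaCaT cells, compound treatment 23 h, viability by CellTiter-Fluor fluorescence 1 h post-reagent.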

[2] = Nuclear factor erythroid 2-related factor 2/antioxidant responsive element (Nrf2/ARE) small molecule agonists: luciferase reporter gene qHTS assay in human keratinocytes (AID 1919969); also: nearly all actives have a fitted effect of over 35% in size; also: potency is read from the fitted curve at half-maximal effect
[3] = target: Gonadotropin-releasing hormone receptor (Homo sapiens) (UniProt P30968); test: Human gonadotropin-releasing hormone receptor (GnRHR) small molecule agonists, calcium flux assay in GnRHR-HEK293 cells (AID 1920063); also: nearly all actives have a fitted effect of over 35% in size
How it was run: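 Calcium flux, agonist mode, human GnRHR stably integrated in HEK293; dye 1 h at 37 C before compound; Ex/Em=480/540 kinetic read, 3 min; 15 concentrations, triplicate.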

[4] = target: KiSS-1 receptor (Homo sapiens) (UniProt Q969F8); test: Human kisspeptin (KISS1R) small molecule agonists, calcium flux assay in KISS1R-HEK293 cells (AID 1920064; active = well fitted curve in the direction sought with a large enough effect in the repeat runs; an effect the other way counts as inactive or inconclusive)
How it was run: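 Triplicate 15-concentration series were applied to dye-loaded human KISS1R HEK293 cells, and agonist-evoked calcium fluorescence was captured for 3 min.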

[5] = G protein-coupled receptor (GPCR) small molecule agonists, calcium flux assay: HEK293 wild type cell line counter screen (AID 1920065)
How it was run: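 Non-specific calcium responders were flagged by adding DMSO-dissolved compounds to dye-loaded cells and reading 480/540 nm fluorescence each second for 3 min; ATP served as positive control.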

[6] = p53 small molecule agonists, cell-based qHTS assay with human liver microsomes (AID 1963577)
How it was run: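 Fluorescence of the beta-lactamase reporter in p53RE-bla cells, detected with LiveBLAzer substrate (2 h, room temperature, dark), served as the read-out after 16 h compound exposure at 37 C with human liver microsomes and NADPH, each 0.5 mg/mL final.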

[7] = p53 small molecule agonists, cell-based qHTS assay with rat liver microsomes (AID 1963578)
How it was run: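 Cells carrying a p53 response element–beta-lactamase reporter were plated and rested 5 h, then dosed with compound in DMSO plus rat liver microsomes and NADPH, each at 0.5 mg/mL final. After 16 h at 37 C, LiveBLAzer substrate was added for 2 h.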

[8] = p53 small molecule agonists, cell-based qHTS assay with human liver microsomes: qHTS cell viability counter screen (AID 1963579); also: nearly all actives have a fitted effect of over 45% in size
How it was run: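 Cytotoxicity counter screen: p53RE-bla, 4,000 cells/well; 5 h settle, 37 C/5% CO2; cpd + HLM 0.5 mg/mL + NADPH 0.5 mg/mL (final); 16 h, 37 C; CellTiter-Glo, 30 min RT, luminescence.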

[9] = p53 small molecule agonists, cell-based qHTS assay with rat liver microsomes: qHTS cell viability counter screen (AID 1963580); also: nearly all actives have a fitted effect of over 45% in size
How it was run: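 Cytotoxicity counter screen: intracellular ATP measured by CellTiter-Glo luminescence in the same wells as the beta-lactamase reporter read, on HCT-116 p53RE-bla cells exposed 16 h at 37 C to compounds with rat liver microsomes and NADPH, each 0.5 mg/mL final.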

[10] = p53 small molecule agonists, cell-based qHTS assay: qHTS cell viability counter screen (AID 1963581); also: nearly all actives have a fitted effect of over 45% in size
How it was run: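 Multiplexed with the reporter read, a CellTiter-Glo step (30 min, room temperature) gauges ATP-based viability of HCT-116 p53RE-bla cells after 16 h compound incubation at 37 C.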

[11] = p53 small molecule agonists, cell-based qHTS assay (AID 1963582; active = well fitted activation curve with a large enough effect in the signal ratio in the repeat runs, not every such curve was filed as active; the % refers to the signal ratio)
How it was run: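 Beta-lactamase reporter cells (p53RE-bla) treated with compounds for 16 h at 37 C; FRET substrate, 2 h, room temperature; fluorescence intensity.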

[12] = target: 5-hydroxytryptamine receptor 2A (Homo sapiens) (UniProt P28223); test: 5-hydroxytryptamine receptor 2A (HTR2A) small molecule antagonists, cell-based qHTS assay (AID 1963586); also: nearly all actives have a fitted effect of over 45% in size; also: potency is read from the fitted curve at half-maximal effect
How it was run: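 CHO cells stably expressing human HTR2A were plated for 18 h at 37 C, then loaded with calcium dye for 1 h. Compounds were preincubated 5 min at room temperature before DOI (4 nM solution) was added. Kinetic fluorescence was read for 3 min.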

[13] = target: 5-hydroxytryptamine receptor 2A (Homo sapiens) (UniProt P28223); test: 5-hydroxytryptamine receptor 2A (HTR2A) small molecule agonists, cell-based qHTS assay (AID 1963587); also: nearly all actives have a fitted effect of over 30% in size
How it was run: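 CHO cells stably expressing human HTR2A, plated 18 h, loaded with calcium dye 1 h at 37 C. Agonist mode: compounds added and intracellular calcium fluorescence recorded kinetically for 2 min at 1 sec intervals.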

[14] = target: Muscarinic acetylcholine receptor M1 (Homo sapiens) (UniProt P11229); test: Cholinergic receptor muscarinic 1 (CHRM1) small molecule antagonists, cell-based qHTS assay (AID 1963588); also: nearly all actives have a fitted effect of over 40% in size
How it was run: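 Compounds were tested at 15 concentrations in three independent runs. Dye-loaded CHRM1-CHO cells were exposed 5 min at room temperature before stimulation by acetylcholine added at 50nM. Intracellular calcium was read kinetically on FDSS for 3 min.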

[15] = target: Muscarinic acetylcholine receptor M1 (Homo sapiens) (UniProt P11229); test: Cholinergic receptor muscarinic 1 (CHRM1) small molecule agonists, cell-based qHTS assay (AID 1963589); also: nearly all actives have a fitted effect of over 35% in size
How it was run: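 qHTS, 15-point titration, 3 independent runs: compounds pin-transferred onto dye-loaded CHRM1-CHO cells (human M1), calcium fluorescence followed every second to detect agonism.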

[16] = cAMP Responsive Elements (CRE) small molecule agonists, cell-based qHTS assay (AID 1963590)
How it was run: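 Quantitative HTS for CRE agonists: HEK 293T CRE-bla cells, overnight plating, 3 h compound incubation at 37 C/5% CO2, then 2 h room-temperature LiveBLAzer B/G FRET substrate loading.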

[17] = cAMP Responsive Elements (CRE) small molecule antagonists, cell-based qHTS assay (AID 1963591; active = well fitted inhibition curve with a large enough effect in the signal ratio in the repeat runs, not every such curve was filed as active; the % refers to the signal ratio)
How it was run: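 Fluorescence intensity from cleaved LiveBLAzer B/G substrate (2 h, room temperature) quantified CRE-bla activity in HEK 293T cells exposed 3 h to compound with 0.25 uM final NKH477.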

[18] = target: Beta-2 adrenergic receptor (Homo sapiens) (UniProt P07550); test: Adrenergic beta2 receptor (ADRB2) small molecule antagonists, cell-based qHTS assay (AID 1963592); also: series mostly up to about 92 µM; nearly all actives have a fitted effect of over 50% in size
How it was run: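 Assay format: CHO-ADRB2 cells, 18-20hr seeding at 37C/5% CO2, then compound plus 1nM isoproterenol agonist mix for 0.5hr RT. Homogeneous time-resolved fluorescence cAMP detection after 1hr, expressed as 665/615 nm ratio.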

[19] = target: D(2) dopamine receptor (Homo sapiens) (UniProt P14416); test: Dopamine D2 receptor (DRD2) small molecule agonists, cell-based qHTS assay (AID 1963594); also: nearly all actives have a fitted effect of over 35% in size
How it was run: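 HEK293 cells stably expressing human DRD2, pre-treated with PDE inhibitor Ro20-1724 (0.1 mM final) and compound 10 min at room temperature, then stimulated with NKH477 (200nM […]) for 30 min. cAMP read by HTRF (665/620 nm).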

[20] = target: D(2) dopamine receptor (Homo sapiens) (UniProt P14416); test: Dopamine D2 receptor (DRD2) small molecule antagonists, cell-based qHTS assay (AID 1963595; active = well fitted inhibition curve with a large enough effect in the signal ratio in the repeat runs, with a control signal flat; the % refers to the signal ratio)
How it was run: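 In this cell-based antagonist screen, compounds act for 10 min at room temperature before a 30 min challenge with 12 nM quinpirole and 200 nM NKH477. cAMP is quantified by HTRF competition in DRD2-HEK293 cells containing 0.1 mM Ro20-1724.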

Measured: Potency

Chain of Gonadotropin-releasing hormone receptor (Homo sapiens) (P30968 whole entry, looked up): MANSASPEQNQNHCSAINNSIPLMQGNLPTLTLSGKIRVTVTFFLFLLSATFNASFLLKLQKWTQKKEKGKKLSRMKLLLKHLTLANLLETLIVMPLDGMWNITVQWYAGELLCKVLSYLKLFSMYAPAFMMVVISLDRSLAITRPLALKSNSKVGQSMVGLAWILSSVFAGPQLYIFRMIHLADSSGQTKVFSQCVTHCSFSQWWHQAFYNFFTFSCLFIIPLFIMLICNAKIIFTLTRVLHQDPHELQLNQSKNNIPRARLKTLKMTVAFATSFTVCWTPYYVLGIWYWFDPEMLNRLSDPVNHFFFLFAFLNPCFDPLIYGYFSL
Chain of Muscarinic acetylcholine receptor M1 (Homo sapiens) (P11229 whole entry, looked up): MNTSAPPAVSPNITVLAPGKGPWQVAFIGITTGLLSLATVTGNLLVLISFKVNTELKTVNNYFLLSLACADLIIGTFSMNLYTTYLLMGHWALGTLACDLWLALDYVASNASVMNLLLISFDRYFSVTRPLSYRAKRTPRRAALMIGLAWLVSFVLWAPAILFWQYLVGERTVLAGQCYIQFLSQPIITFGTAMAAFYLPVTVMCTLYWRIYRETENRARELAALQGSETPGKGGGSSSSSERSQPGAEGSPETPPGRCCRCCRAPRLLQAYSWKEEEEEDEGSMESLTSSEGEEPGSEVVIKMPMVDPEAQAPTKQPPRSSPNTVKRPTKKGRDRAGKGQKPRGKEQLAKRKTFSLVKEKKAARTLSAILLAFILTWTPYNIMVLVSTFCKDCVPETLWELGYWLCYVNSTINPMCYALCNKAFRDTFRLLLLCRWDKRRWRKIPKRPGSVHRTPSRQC
Chain of KiSS-1 receptor (Homo sapiens) (Q969F8 whole entry, looked up): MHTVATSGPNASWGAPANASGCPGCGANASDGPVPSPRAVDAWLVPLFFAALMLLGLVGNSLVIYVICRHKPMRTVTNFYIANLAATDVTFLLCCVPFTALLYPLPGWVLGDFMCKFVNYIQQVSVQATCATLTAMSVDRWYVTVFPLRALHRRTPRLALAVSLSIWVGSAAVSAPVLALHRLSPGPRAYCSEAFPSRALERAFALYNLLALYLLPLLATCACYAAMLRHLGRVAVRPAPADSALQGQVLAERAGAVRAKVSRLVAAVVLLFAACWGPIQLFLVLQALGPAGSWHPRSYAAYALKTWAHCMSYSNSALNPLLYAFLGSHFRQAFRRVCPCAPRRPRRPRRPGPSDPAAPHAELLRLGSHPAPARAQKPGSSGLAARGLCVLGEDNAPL
Chain of 5-hydroxytryptamine receptor 2A (Homo sapiens) (P28223 whole entry, looked up): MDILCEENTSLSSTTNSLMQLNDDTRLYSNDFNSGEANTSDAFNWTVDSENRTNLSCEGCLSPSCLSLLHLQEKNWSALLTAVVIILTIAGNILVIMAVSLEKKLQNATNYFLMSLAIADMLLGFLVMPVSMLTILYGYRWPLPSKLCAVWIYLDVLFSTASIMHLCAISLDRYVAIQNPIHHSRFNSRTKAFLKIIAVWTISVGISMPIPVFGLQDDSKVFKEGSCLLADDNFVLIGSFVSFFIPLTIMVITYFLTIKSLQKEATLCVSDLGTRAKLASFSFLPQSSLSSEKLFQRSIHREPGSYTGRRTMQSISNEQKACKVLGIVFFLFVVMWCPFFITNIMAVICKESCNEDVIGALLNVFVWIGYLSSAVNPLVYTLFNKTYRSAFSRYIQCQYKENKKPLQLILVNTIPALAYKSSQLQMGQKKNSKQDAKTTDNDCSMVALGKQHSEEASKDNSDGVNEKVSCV
Chain of Beta-2 adrenergic receptor (Homo sapiens) (P07550 whole entry, looked up): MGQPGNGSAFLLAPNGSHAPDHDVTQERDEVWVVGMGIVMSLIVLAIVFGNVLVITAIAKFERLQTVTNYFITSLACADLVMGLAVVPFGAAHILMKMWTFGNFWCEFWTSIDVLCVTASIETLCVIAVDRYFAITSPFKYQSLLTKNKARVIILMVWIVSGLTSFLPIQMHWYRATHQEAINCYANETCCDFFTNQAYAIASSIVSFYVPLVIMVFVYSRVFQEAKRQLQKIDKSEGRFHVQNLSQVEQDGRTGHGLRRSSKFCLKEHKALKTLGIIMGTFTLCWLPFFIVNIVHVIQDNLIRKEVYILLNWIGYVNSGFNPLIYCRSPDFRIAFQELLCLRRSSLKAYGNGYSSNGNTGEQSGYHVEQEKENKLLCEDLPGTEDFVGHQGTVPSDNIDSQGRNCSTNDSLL
Chain of D(2) dopamine receptor (Homo sapiens) (P14416 whole entry, looked up): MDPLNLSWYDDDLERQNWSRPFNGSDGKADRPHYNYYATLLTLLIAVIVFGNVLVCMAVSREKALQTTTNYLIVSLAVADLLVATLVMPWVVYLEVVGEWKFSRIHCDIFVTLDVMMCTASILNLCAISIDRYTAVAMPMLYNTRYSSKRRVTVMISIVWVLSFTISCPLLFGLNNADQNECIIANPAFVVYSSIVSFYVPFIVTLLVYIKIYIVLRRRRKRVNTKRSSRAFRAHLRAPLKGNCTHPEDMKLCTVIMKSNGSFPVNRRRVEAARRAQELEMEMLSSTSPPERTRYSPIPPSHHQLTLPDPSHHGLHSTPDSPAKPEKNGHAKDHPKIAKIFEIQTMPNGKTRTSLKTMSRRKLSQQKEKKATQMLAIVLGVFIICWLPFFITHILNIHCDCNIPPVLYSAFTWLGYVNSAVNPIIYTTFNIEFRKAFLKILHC

N#Cc1ccc(Cl)cc1
inactive: all assays above

COc1ccc(C=O)cc1OC
69.3 µM (active) and inactive: [2]
inactive: all other assays above

N#Cc1cccc(C#N)c1
inactive: all assays above

OC[P+](CO)(CO)CO
inactive: all assays above

CCCCCCCCCCCCCCCl
inactive: all assays above

CC1(C)[C@H](C(=O)O[C@H](C#N)c2cccc(Oc3ccccc3)c2)[C@@H]1C=C(Br)Br
inactive: all assays above

CC(C)C1(C)N=C(c2nc3ccccc3cc2C(=O)O)NC1=O (stereo not drawn)
inactive: all assays above

COC(=O)c1ccccc1C(=O)OC
inactive: all assays above

CCN(C)N=O
not listed: [20]
inactive: all other assays above

CCN
inactive: all assays above

C1CS1
inactive: all assays above

c1ccc(N=Nc2ccccc2)cc1
not listed: [18]
inactive: all other assays above

COc1cc(N)c(Cl)cc1C(=O)NC1CN2CCC1CC2 (stereo not drawn)
active: [12] 5.79 µM
not listed: [17]
inactive: all other assays above

FC(F)(F)c1ccc(Cl)cc1
not listed: [17]
inactive: all other assays above

CC(Cl)CCl (stereo not drawn)
not listed: [17]
inactive: all other assays above

O=C(Cl)C(Cl)Cl
not listed: [18] | [19]
inactive: all other assays above
